High-throughput results: PubChem BioAssay, several laboratories
LGR2 inh = inhibitors of bursicon-induced LGR2 CRE-luciferase signal, primary screen, cell-based, HEK293, CRE-luciferase reporter, bursicon stimulation | Drosophila bursicon receptor LGR2 (rickets) | inhibition, % at 9.99 µM | AID 720647, 2013 | bursicon-stimulated, 4 h | 380,000 tested, 0.35% active;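 active means drop in luminescence signal, shown as inhibition above about 50% in the replicate tests, limit read from the data, passing the limit was not always enough; inconclusive means probably only some replicates passing the limit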;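 further: agonist challenge used bursicon conditioned medium at about half maximal strength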
TROY NFkB inh = inhibitors of TROY-driven NF-kB signaling, primary screen, Q293 LMP1-TROYcd cells, NF-kB luciferase, uHTS; AID 1347056, 2019; inhibition, % at 10 µM; Q293 LMP1-TROYcd NF-kB luciferase reporter, 4 h; 360,000 tested, 0.98% active;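 active means compounds whose plate-normalised and pattern-corrected inhibition of the luciferase reporter signal at the single screening dose is 50% or more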
HSP90 inh = HSP90 inhibitors, primary screen, cell lysate, luminescence | Heat shock protein HSP 90 (rabbit reticulocyte lysate; luciferase refolding) | Rabbit reticulocyte lysate, luciferase refolding luminescence, 3 h | inhibition, % at 5.6 µM | 290,000 tested, 0.91% active;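 active means inhibition above the screen-wide mean plus 3 SD, computed separately per campaign, cut at about 16% in these data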;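 further: inhibitors lower the luminescence because luciferase stays unfolded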
TWEAK Fn14 block = inhibitors of TWEAK-Fn14 signaling, primary screen, luciferase reporter cells, uHTS; TWEAK-stimulated Fn14 reporter cells, luciferase luminescence, 8 h; inhibition, % at 10 µM; 360,000 tested, 2% active; in the data active means inhibition above about 50%
A number is an active result; – = inactive; ? = inconclusive; · = no result shown. Hits are enriched below; roughly 2.2% of the tested compounds scored in any of these assays.

SMILES | LGR2 inh | TROY NFkB inh | HSP90 inh | TWEAK Fn14 block
COc1ccc(-c2csc(N3C(=O)C4C5c6ccccc6C(c6ccccc65)[C@@H]4C3=O)n2)cc1 (stereo partly specified) | – | – | – | –
COc1ccc(-c2cn3c(C)c(C(=O)N4CCN(c5ccc(F)cc5)CC4)sc3n2)cc1 | – | – | 68 | –
NC(=O)c1cc([N+](=O)[O-])ccc1NCc1ccc(F)cc1 | – | – | · | –
O=C1C(=O)N(CCN2CCOCC2)C(c2ccccn2)/C1=C(/O)c1ccccc1 (stereo unspecified) | · | – | – | 63
c1cc(-c2cnc3cccnn23)c2cccnc2c1 | · | – | · | 61.4
O=[N+]([O-])c1ccc(O)c2ncccc12 | 100.8 | – | – | –
O=C1CCC(c2ccccc2)c2ccccc21 (stereo unspecified) | – | – | · | –
COc1ccc2c3c([nH]c2c1)[C@H](CO)N(C(=O)C1CCCC1)CC31CN(Cc2nccs2)C1 | – | · | · | ·
S=C(NCCC(c1ccccc1)c1ccccc1)Nc1cccc(Cl)c1 | · | 62 | – | –
Cc1cccc(N/C=C/C(=O)c2ccc(Cl)cc2)c1 | – | – | – | –
Fc1ccc(N/N=C/c2ccc(N3CCOCC3)cc2)c(F)c1 | – | 70 | – | –
O=C(Nc1ccc(CN2CCOCC2)cc1)c1cc2ccccc2o1 | · | – | – | –
O=C(C[C@H]1CC[C@H](NC(=O)CN2CCOCC2)[C@@H](CO)O1)NCCc1ccncc1 | – | · | · | ·
O=c1oc2ccc(Br)cc2cc1S(=O)(=O)c1ccc(F)cc1 | · | – | – | 91
O=C(OC1CCOC1=O)c1ccccc1C(=O)c1ccc(Cl)c([N+](=O)[O-])c1 (stereo unspecified) | · | – | · | 65.8
CCn1c(NCc2cccc(OC)c2OC)nc2ccccc21 | · | – | – | 60
OC[C@@H]1CN(Cc2ccc(-c3ccccc3)cc2)C[C@H](n2cnc3c(Nc4ccccc4)ncnc32)O1 | – | – | · | 92
C[C@H]1CN([C@@H](C)CO)C(=O)c2cc(-c3ccncc3)cnc2O[C@@H]1CN(C)Cc1ccc(Oc2ccccc2)cc1 | – | · | · | ·
CCCCOCCCNc1ncnc2c1[nH]c1ccccc12 | · | – | – | 60
Cc1cc(CSc2ccccc2)ccc1NC(=O)c1ccc(CN2CCOCC2)cc1 | – | – | – | 52
COc1cc(C=CC(=O)c2ccccc2)cc(OC)c1OC | – | – | · | 79
O=C(CN1CCOCC1)N[C@H]1CC[C@@H](CCNS(=O)(=O)c2ccccc2F)O[C@@H]1CO | – | · | · | ·
COC(=O)c1ccc(NC(=O)Nc2ccc([N+](=O)[O-])cc2)cc1 | – | 50 | – | –
CO[C@H]1CN(C)C(=O)c2ccc(NC(=O)Cc3ccccc3)cc2OC[C@@H](C)N(C)C[C@@H]1C | – | · | · | ·
COc1cc(C=CC(=O)c2cc(OC)c(OC)c(OC)c2)cc(OC)c1OC | 57 | – | · | 65
SMILES | LGR2 inh | TROY NFkB inh | HSP90 inh | TWEAK Fn14 block
COc1cccc(-c2ccc3ncnc(NCc4cccs4)c3c2)c1 | – | – | · | 69
CC(=O)c1ccc(NC(=O)Cn2cnc(S(=O)(=O)N3CCCCC3)c2)cc1 | – | – | – | –
O=S(=O)(c1ccc(F)cc1)N1CC[C@@H]2[C@H](CO)Nc3ccc(-c4ccc(F)cc4)cc3[C@@H]21 | – | · | · | ·
O=C(C[C@@H]1C=C[C@H](NC(=O)Nc2cc(F)ccc2F)[C@H](CO)O1)Nc1ccccc1 | – | · | · | ·
CCC(=O)Nc1nc2ccc3sc(C)nc3c2s1 | – | – | – | 69
CC(C)(C)c1ccc(C(=O)NC(=S)Nc2sc3c(c2C#N)CCC3)cc1 | – | – | – | –
COc1ccccc1/C=C/C(=O)c1c2c(c(C)[nH]c1=O)CCCC2 | 56 | – | – | 86
CCCSc1nnc(CSc2nc3ccccc3s2)n1-c1ccccc1 | · | 53 | – | –
CCCNC(=O)C[C@@H]1CC[C@H]2[C@@H](COC[C@@H](O)CN2C(=O)c2ccccn2)O1 | – | · | · | ·
N#Cc1c(NC(=O)CSc2ncn[nH]2)sc2c1CCCCC2 | – | – | – | 75.4
